Among the data in article PMC8384837, “Expanding the binding specificity for RNA recognition by a PUF domain” are binding signal values, retold here.

What all share (test): yeast three-hybrid, YBZ-1, SC-Leu-His + 0.5 mM 3-AT, 4 days
Conditions in all cases: tags: N-Gal4 AD-HA kept; label: inside an RPR1-promoter hybrid RNA with tandem MS2 sites; ssRNA

For one test, the target named is PUM1 PUF domain R7-RRV (Homo sapiens, UniProt Q14671 828-1176, S1079R;N1080R;E1083V). In short, it runs like this:
(§1)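 Sequencing with Illumina followed PCR amplification of the repeat regions from transformants grown four days on SC-Leu (input) or SC-Leu-His + 0.5 mM 3-AT (selection). The transformants were strain YBZ-1 with a LexA–MS2 coat fusion and a HIS3 reporter, carrying Pumilio-1 PUF domain libraries and matching RNA elements. The interaction score is the log change in variant frequency from input to selection, computed in log2 with a pseudocount of 1 for absent variants.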

Another test addresses PUM1 PUF domain R4-LGL (Homo sapiens, UniProt Q14671 828-1176, N971L;H972G;Q975L). In outline: as §1
The target of the next test is T1, PUM1 PUF domain R6-FYQ (Homo sapiens, UniProt Q14671 828-1176, N1043F).
T1 sequence: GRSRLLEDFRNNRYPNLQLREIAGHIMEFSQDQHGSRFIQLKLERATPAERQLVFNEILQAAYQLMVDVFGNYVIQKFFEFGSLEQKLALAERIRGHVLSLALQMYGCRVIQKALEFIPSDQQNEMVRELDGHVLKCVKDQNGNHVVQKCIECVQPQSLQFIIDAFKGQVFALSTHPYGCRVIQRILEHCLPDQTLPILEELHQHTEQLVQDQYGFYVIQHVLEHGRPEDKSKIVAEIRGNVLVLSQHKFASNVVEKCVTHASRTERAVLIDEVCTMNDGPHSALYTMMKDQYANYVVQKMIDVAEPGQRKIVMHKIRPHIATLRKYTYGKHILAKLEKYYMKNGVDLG
In short, it runs like this:
as §1

In another test the target is PUM1 PUF domain R3-CRV (Homo sapiens, UniProt Q14671 828-1176, Q939V). In outline:
as §1

The next test deals with T2, PUM1 PUF domain R6-LWG (Homo sapiens, UniProt Q14671 828-1176, N1043L;Y1044W;Q1047G).
T2 sequence: T1 sequence with F216L, Y217W, Q220G
In outline:
as §1

In another test the target is T3, PUM1 PUF domain R6-QYS (Homo sapiens, UniProt Q14671 828-1176, N1043Q;Q1047S).
T3 sequence: T1 sequence with F216Q, Q220S
In short, it runs like this:
as §1

The target in a further test is PUM1 PUF domain R4-SLS (Homo sapiens, UniProt Q14671 828-1176, N971S;H972L;Q975S). In outline: as §1
For another test, the target named is PUM1 PUF domain R5-MRV (Homo sapiens, UniProt Q14671 828-1176, C1007M;Q1011V). In outline:
as §1

The target in another test is PUM1 PUF domain R4-PWG (Homo sapiens, UniProt Q14671 828-1176, N971P;H972W;Q975G). In outline: as §1
In a further test the target is PUM1 PUF domain R5-RAD (Homo sapiens, UniProt Q14671 828-1176, C1007R;R1008A;Q1011D). In short, it runs like this: as §1
The target of another test is PUM1 PUF domain R3-FSR (Homo sapiens, UniProt Q14671 828-1176, C935F;R936S;Q939R). In outline:
as §1

The target of another test is PUM1 PUF domain R7-DHV (Homo sapiens, UniProt Q14671 828-1176, S1079D;N1080H;E1083V). In short, it runs like this:
as §1

The next test has as its target PUM1 PUF domain R4-LFW (Homo sapiens, UniProt Q14671 828-1176, N971L;H972F;Q975W). In outline:
as §1

The target of a further test is PUM1 PUF domain R5-QCL (Homo sapiens, UniProt Q14671 828-1176, C1007Q;R1008C;Q1011L). In short, it runs like this:
as §1

The target in a further test is PUM1 PUF domain R5-NAV (Homo sapiens, UniProt Q14671 828-1176, C1007N;R1008A;Q1011V). In outline:
as §1

The target in another test is PUM1 PUF domain R5-EGE (Homo sapiens, UniProt Q14671 828-1176, C1007E;R1008G;Q1011E). In outline: as §1
Another test deals with PUM1 PUF domain R3-RVQ (Homo sapiens, UniProt Q14671 828-1176, C935R;R936V). In short, it runs like this: as §1
The target in another test is PUM1 PUF domain R3-GHF (Homo sapiens, UniProt Q14671 828-1176, C935G;R936H;Q939F). In outline:
as §1

Another test has as its target PUM1 PUF domain R7-IFV (Homo sapiens, UniProt Q14671 828-1176, S1079I;N1080F;E1083V). In outline: as §1
The target of another test is PUM1 PUF domain R5-LYD (Homo sapiens, UniProt Q14671 828-1176, C1007L;R1008Y;Q1011D). In short, it runs like this:
as §1

Positions count from the first letter of the chain named.

With “GGCUAGAACUAGUGGAUCCCCCGGCGCCCGGCGGCUCGAGCCCGGGUAAGUCUAAAUAGUCUGCAUGCCGCCGGGCGCCAUGCCUGCAGGUCGACUCUAGAAAACAUG”, in the test with PUM1 PUF domain R7-RRV, the binding signal was 4.92 log2 enrichment (interaction score).
With “GGCUAGAACUAGUGGAUCCCCCGGCGCCCGGCGGCUCGAGCCCGGGUAAGUGUAAAUAGUCUGCAUGCCGCCGGGCGCCAUGCCUGCAGGUCGACUCUAGAAAACAUG”, the binding signal was 3.33 log2 enrichment (interaction score) with PUM1 PUF domain R4-LGL; 4.7 log2 enrichment (interaction score) in the test with PUM1 PUF domain R6-FYQ; 2.9 log2 enrichment (interaction score) with PUM1 PUF domain R3-CRV; 6.16 log2 enrichment (interaction score) with PUM1 PUF domain R6-LWG; 3.68 log2 enrichment (interaction score) with PUM1 PUF domain R6-QYS; 2.39 log2 enrichment (interaction score) with PUM1 PUF domain R4-SLS. The binding signal with PUM1 PUF domain R5-MRV was 1.85 log2 enrichment (interaction score); with PUM1 PUF domain R4-PWG, 5.84 log2 enrichment (interaction score).
As for “GGCUAGAACUAGUGGAUCCCCCGGCGCCCGGCGGCUCGAGCCCGGGUAAGUGUCAAUAGUCUGCAUGCCGCCGGGCGCCAUGCCUGCAGGUCGACUCUAGAAAACAUG”, the binding signal in the test with PUM1 PUF domain R5-RAD was 2.61 log2 enrichment (interaction score).
With “GGCUAGAACUAGUGGAUCCCCCGGCGCCCGGCGGCUCGAGCCCGGGUAAGUGUACAUAGUCUGCAUGCCGCCGGGCGCCAUGCCUGCAGGUCGACUCUAGAAAACAUG”, the binding signal in the test with PUM1 PUF domain R4-PWG was 5.43 log2 enrichment (interaction score).
With “GGCUAGAACUAGUGGAUCCCCCGGCGCCCGGCGGCUCGAGCCCGGGUAAGUGUAAGUAGUCUGCAUGCCGCCGGGCGCCAUGCCUGCAGGUCGACUCUAGAAAACAUG”, the binding signal is 3.48 log2 enrichment (interaction score) in the test with PUM1 PUF domain R3-FSR and 1.31 log2 enrichment (interaction score) with PUM1 PUF domain R3-CRV.
As to “GGCUAGAACUAGUGGAUCCCCCGGCGCCCGGCGGCUCGAGCCCGGGUAAGUUUAAAUAGUCUGCAUGCCGCCGGGCGCCAUGCCUGCAGGUCGACUCUAGAAAACAUG”, the binding signal is 4.01 log2 enrichment (interaction score) with PUM1 PUF domain R7-RRV and 5.24 log2 enrichment (interaction score) with PUM1 PUF domain R7-DHV.
As to “GGCUAGAACUAGUGGAUCCCCCGGCGCCCGGCGGCUCGAGCCCGGGUAAGUGUAUAUAGUCUGCAUGCCGCCGGGCGCCAUGCCUGCAGGUCGACUCUAGAAAACAUG”, the results for the binding signal in the test with PUM1 PUF domain R4-LFW and in the test with PUM1 PUF domain R4-PWG were 3.89 log2 enrichment (interaction score) and 6.71 log2 enrichment (interaction score), respectively.
With “GGCUAGAACUAGUGGAUCCCCCGGCGCCCGGCGGCUCGAGCCCGGGUAAGUGUGAAUAGUCUGCAUGCCGCCGGGCGCCAUGCCUGCAGGUCGACUCUAGAAAACAUG”, the binding signal in the test with PUM1 PUF domain R5-QCL is 2.87 log2 enrichment (interaction score); with PUM1 PUF domain R5-NAV, 1.26 log2 enrichment (interaction score); with PUM1 PUF domain R5-EGE, 2.78 log2 enrichment (interaction score); with PUM1 PUF domain R5-MRV, 2.45 log2 enrichment (interaction score).
In the case of “GGCUAGAACUAGUGGAUCCCCCGGCGCCCGGCGGCUCGAGCCCGGGUAAGUGUAAUUAGUCUGCAUGCCGCCGGGCGCCAUGCCUGCAGGUCGACUCUAGAAAACAUG”, the binding signal was 1.05 log2 enrichment (interaction score) with PUM1 PUF domain R3-CRV, 2.03 log2 enrichment (interaction score) with PUM1 PUF domain R3-RVQ and 2.21 log2 enrichment (interaction score) in the test with PUM1 PUF domain R3-GHF.
Take “GGCUAGAACUAGUGGAUCCCCCGGCGCCCGGCGGCUCGAGCCCGGGUAAGUAUAAAUAGUCUGCAUGCCGCCGGGCGCCAUGCCUGCAGGUCGACUCUAGAAAACAUG”: the binding signal in the test with PUM1 PUF domain R7-IFV is 2.59 log2 enrichment (interaction score).
Consider “GGCUAGAACUAGUGGAUCCCCCGGCGCCCGGCGGCUCGAGCCCGGGUAAGUGUUAAUAGUCUGCAUGCCGCCGGGCGCCAUGCCUGCAGGUCGACUCUAGAAAACAUG”, for which the binding signal was 1.31 log2 enrichment (interaction score) with PUM1 PUF domain R5-RAD, 3.06 log2 enrichment (interaction score) with PUM1 PUF domain R5-LYD, 2.55 log2 enrichment (interaction score) in the test with PUM1 PUF domain R5-NAV and 2.34 log2 enrichment (interaction score) with PUM1 PUF domain R5-MRV.
